Data on 23 compounds can be found in PubChem BioAssay (Tox21).

Assay [1] is described as follows: qHTS assay to identify small molecule agonists of the AP-1 signaling pathway (AID 1159526; calls by dose curve; note: % is set by controls: 0 for no effect and ±100 for the full control effect). As to conditions: ME-180 (cervical carcinoma) AP-1-bla reporter, beta-lactamase FRET ratio, 5 h; series mostly up to 76.8 µM. (qHTS replaces the single test concentration by a dilution series.)
Assay [2] deals with Estrogen receptor (Homo sapiens) (UniProt P03372). As to the kind of experiment: qHTS assay to identify small molecule antagonists of the estrogen receptor alpha (ER-alpha) signaling pathway (AID 743069; active = well fitted curve in the direction sought with a large enough effect in the signal ratio in the repeat runs, not every such curve was filed as active; inconclusive = weak or mixed curves, or effect the other way; inactive = no such curve, though single readings can be large or run the other way; the % refers to the signal ratio; note: potency is the fitted concentration of half-maximal effect). As to conditions: HEK293 ER-alpha-UAS-bla, beta-lactamase ratio, antagonist mode; series mostly up to 69.4 µM. Put shortly:
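Screening used a UAS-driven beta-lactamase reporter integrated into HEK293 cells expressing ER-alpha, stimulated with 17beta-estradiol alongside test compounds over 18 hr at 37C; signal came from LiveBLAzer B/G FRET fluorescence.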

Assay [3] shares this target. As to the kind of experiment: qHTS assay to identify small molecule agonists of the estrogen receptor alpha (ER-alpha) signaling pathway using the BG1 cell line (AID 743079). For activation: % is set by controls: 0 for no effect and ±100 for the full control effect. Note: nearly all actives have a fitted effect of over 20% in size. Note: potency is the fitted concentration of half-maximal effect. As to conditions: BG1Luc4E2 cells, ERE-luciferase agonist, 22 h; series mostly up to 70.3 µM.
Assay [4] can be described thus: qHTS assay to identify small molecule antagonists of the estrogen receptor alpha (ER-alpha) signaling pathway using the BG1 cell line (AID 743080; calls by dose curve;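 note: BG1 cells stimulated with 17beta-estradiol alongside compound; nearly all actives have a fitted effect of over 25% in size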; note: potency is the fitted concentration of half-maximal effect). As to conditions: BG1Luc4E2 ERE-luciferase antagonist mode, luminescence; series mostly up to 70.3 µM. An outline of the steps:
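Luciferase inhibition measured with ONE-Glo after 30 min at RT in BG1Luc4E2 cells given test compounds and 17beta-estradiol for 21.5 h at 37 C; CellTiter-Fluor viability read in the same wells beforehand.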

Assay [5] deals with Peroxisome proliferator-activated receptor gamma (Homo sapiens) (UniProt P37231). Briefly: qHTS assay to identify small molecule antagonists of the peroxisome proliferator-activated receptor gamma (PPARg) signaling pathway (AID 743191; calls by dose curve; note: nearly all actives have a fitted effect of over 30% in size; note: potency is the fitted concentration of half-maximal effect). The settings on record: HEK293H PPARg-UAS-bla, beta-lactamase ratio, antagonist, 17 h; series mostly up to 62.6 µM. An outline of the steps:
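GeneBLAzer PPARg UAS-bla HEK293H cells carrying a UAS-driven beta-lactamase reporter were plated at 3000 cells/well, preincubated 5 h at 37C, then given compound for 17 h at 37C; LiveBLAzer B/G FRET substrate was read after 1 h at room temperature.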

Assay [6] in a line: qHTS assay to identify small molecule antagonists of the glucocorticoid receptor (GR) signaling pathway - cell viability counter screen (AID 720693). Note: nearly all actives have a fitted effect of over 55% in size. Note: potency is the fitted concentration of half-maximal effect. The settings on record: GR-bla HeLa viability, CellTiter-Glo luminescence, 18 h, with 5 nM dexamethasone present; series mostly up to 58.5 µM.
The target of assay [7] is Androgen receptor (Homo sapiens) (UniProt P10275). Briefly: qHTS assay to identify small molecule agonists of the androgen receptor (AR) signaling pathway using the MDA cell line (AID 743040; note: % is set by controls: 0 for no effect and ±100 for the full control effect; nearly all actives have a fitted effect of over 20% in size). The settings on record: MDA-kb2 AR-luc cells, MMTV luciferase, 16 h; series mostly up to 70.3 µM. An outline of the steps: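 Agonist activity is measured as luciferase luminescence in human MDA-kb2 cells whose MMTV reporter responds to both AR and GR. Compounds in DMSO incubate 16 h at 37C, 0% CO2, and ONE-Glo is read after 30 min.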
Sequence of Androgen receptor (Homo sapiens) (P10275 whole entry, looked up): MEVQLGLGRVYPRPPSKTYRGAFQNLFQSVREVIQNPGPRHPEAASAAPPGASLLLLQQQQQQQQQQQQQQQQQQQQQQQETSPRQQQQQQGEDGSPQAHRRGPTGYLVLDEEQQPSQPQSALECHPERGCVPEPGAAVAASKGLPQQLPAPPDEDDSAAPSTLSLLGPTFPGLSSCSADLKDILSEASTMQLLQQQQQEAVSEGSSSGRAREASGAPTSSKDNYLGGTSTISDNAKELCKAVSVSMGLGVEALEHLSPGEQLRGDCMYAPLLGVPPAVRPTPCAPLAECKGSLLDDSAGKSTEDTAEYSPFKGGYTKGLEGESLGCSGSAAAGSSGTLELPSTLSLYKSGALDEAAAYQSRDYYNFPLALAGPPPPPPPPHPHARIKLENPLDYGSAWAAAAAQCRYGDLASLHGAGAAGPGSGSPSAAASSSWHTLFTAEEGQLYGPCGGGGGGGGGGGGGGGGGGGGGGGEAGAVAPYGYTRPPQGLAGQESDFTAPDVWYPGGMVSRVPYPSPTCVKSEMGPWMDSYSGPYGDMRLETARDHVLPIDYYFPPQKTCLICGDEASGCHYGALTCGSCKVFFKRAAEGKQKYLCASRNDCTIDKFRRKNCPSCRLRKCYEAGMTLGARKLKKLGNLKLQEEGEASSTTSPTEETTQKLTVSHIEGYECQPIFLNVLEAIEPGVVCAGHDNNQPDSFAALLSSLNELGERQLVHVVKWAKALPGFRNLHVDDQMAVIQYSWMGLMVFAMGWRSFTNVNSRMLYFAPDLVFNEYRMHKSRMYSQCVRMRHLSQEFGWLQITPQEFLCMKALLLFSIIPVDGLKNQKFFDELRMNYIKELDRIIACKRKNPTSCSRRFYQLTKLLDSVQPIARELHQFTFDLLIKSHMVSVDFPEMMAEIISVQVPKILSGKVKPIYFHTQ

Assay [8] has as its target Bile acid receptor (Homo sapiens) (UniProt Q96RI1). As to the kind of experiment: qHTS assay to identify small molecule agonists of the farnesoid-X-receptor (FXR) signaling pathway (AID 743220; active = well fitted activation curve with a large enough effect in the signal ratio in the repeat runs, not every such curve was filed as active; inconclusive = weak or mixed curves, or effect the other way; the % refers to the signal ratio; note: % is set by controls: 0 for no effect and ±100 for the full control effect). As to conditions: HEK293T FXR-UAS-bla, beta-lactamase FRET ratio, 16 h; series mostly up to 62.6 µM. An outline of the steps:
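FXR-UAS-bla HEK 293T cells carrying a UAS-driven beta-lactamase reporter were plated for 5 h at 37C/5% CO2, then exposed to DMSO-dissolved Tox21 10K compounds for 16 h at 37C. A LiveBLAzer B/G FRET substrate was loaded for 2 h at room temperature before fluorescence reading.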

Assay [9] deals with Androgen receptor (Homo sapiens) (UniProt P10275). Briefly: qHTS assay to identify small molecule antagonists of the androgen receptor (AR) signaling pathway using the MDA cell line (AID 743042; note: potency is the fitted concentration of half-maximal effect; nearly all actives have a fitted effect of over 55% in size). As to conditions: MDA-kb2 AR-luc, MMTV luciferase, R1881 antagonist, 16 h; series mostly up to 70.3 µM. An outline of the steps:
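MDA-kb2 cells (human breast carcinoma, stably carrying an MMTV-luciferase reporter responsive to AR and GR) were plated at 3,000 cells/well and preincubated 5 hr at 37C, then given compound plus R1881 agonist for 16 h. ONE-Glo luminescence was read.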

Assay [10] has as its target Nuclear receptor subfamily 1 group I member 2 (Rattus norvegicus) (UniProt Q9R1A7). Briefly: Rat pregnane X receptor (rPXR) activation by small molecules, qHTS assay (AID 1346983). Note: % is set by controls: 0 for no effect and ±100 for the full control effect; nearly all actives have a fitted effect of over 20% in size. As to conditions: rPXR luciferase reporter cells, One-Glo luminescence, 24 h; max activation: stronger effect = higher value. An outline of the steps:
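Cell-based rPXR luciferase reporter assay, 2,000 cells per well, rested 5hr at 37 C before compound addition in DMSO, then 24 hr at 37 C. One-Glo reagent was added and luminescence read after 30 min at room temperature.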

Assay [11] addresses Nuclear receptor subfamily 1 group I member 2 (Homo sapiens) (UniProt O75469). As to the kind of experiment: CYP3A4 induction through human pregnane X receptor (PXR) by small molecules, qHTS assay (AID 1346984). Note: % is set by controls: 0 for no effect and ±100 for the full control effect; nearly all actives have a fitted effect of over 40% in size. As to conditions: DPX-2 HepG2 PXR, CYP3A4-luciferin luminescence, 24 h; series mostly up to 46.1 µM. Put shortly: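 HepG2-derived DPX-2 line carrying PXR plus a CYP3A4-promoter luciferase reporter; cells plated 5 hr, compound-exposed 24 hr at 37C. CYP3A4 activity probed with 3uM (final) Luciferin-IPA for 3hr, then luciferase read after One-Glo.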

Assay [12] addresses Androgen receptor (Homo sapiens) (UniProt P10275). As to the kind of experiment: qHTS assay to identify small molecule antagonists of the androgen receptor (AR) signaling pathway (AID 743035; active = well fitted inhibition curve with a large enough effect in the signal ratio in the repeat runs, not every such curve was filed as active; inconclusive = weak or mixed curves, or effect the other way; inactive = no such curve, though single readings can be large or run the other way; the % refers to the signal ratio; note: potency is the fitted concentration of half-maximal effect). The settings on record: HEK293 AR-UAS-bla, R1881-stimulated, beta-lactamase FRET, 16 h; series mostly up to 58.5 µM. An outline of the steps:
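AR-bla HEK293 reporter cells; 4 h settle at 37C/5% CO2; compound + R1881 agonist, 16 h at 37C; LiveBLAzer B/G FRET substrate 2 h RT; fluorescence intensity read. qHTS format.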

Assay [13] can be described thus: qHTS assay for small molecule agonists of the antioxidant response element (ARE) signaling pathway (AID 743202; active = well fitted activation curve with a large enough effect in the signal ratio in the repeat runs, not every such curve was filed as active; inconclusive = weak or mixed curves, or effect the other way; inactive = no such curve, though single readings can be large or run the other way; the % refers to the signal ratio; note: potency is the fitted concentration of half-maximal effect). The settings on record: HepG2 ARE-bla reporter, beta-lactamase FRET, 16 h; series mostly up to 94.8 µM. Put shortly: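 Steps: seed ARE-bla HepG2 cells (2,000/well); incubate 5 h at 37 C; add compounds by pin tool; incubate 16 h at 37 C; add FRET substrate; read fluorescence after 2 h at RT.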

Assay [14] deals with Vitamin D3 receptor (Homo sapiens) (UniProt P11473). As to the kind of experiment: qHTS assay to identify small molecule antagonists of the vitamin D receptor (VDR) signaling pathway (AID 743223; active = well fitted inhibition curve with a large enough effect in the signal ratio in the repeat runs, not every such curve was filed as active; inconclusive = weak or mixed curves, or effect the other way; inactive = no such curve, though single readings can be large or run the other way; the % refers to the signal ratio; note: % is set by controls: 0 for no effect and ±100 for the full control effect). As to conditions: VDR-UAS-bla HEK293T, beta-lactamase FRET ratio, 16 h; series mostly up to 61 µM. An outline of the steps: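 After VDR-bla cells are plated and left 4 h at 37C, DMSO-dissolved compounds and 3 nM (final) calcitriol agonist are added. Incubation continues 16 h at 37C; FRET beta-lactamase substrate then develops 2 h at room temperature.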
Sequence of Vitamin D3 receptor (Homo sapiens) (P11473 whole entry, looked up): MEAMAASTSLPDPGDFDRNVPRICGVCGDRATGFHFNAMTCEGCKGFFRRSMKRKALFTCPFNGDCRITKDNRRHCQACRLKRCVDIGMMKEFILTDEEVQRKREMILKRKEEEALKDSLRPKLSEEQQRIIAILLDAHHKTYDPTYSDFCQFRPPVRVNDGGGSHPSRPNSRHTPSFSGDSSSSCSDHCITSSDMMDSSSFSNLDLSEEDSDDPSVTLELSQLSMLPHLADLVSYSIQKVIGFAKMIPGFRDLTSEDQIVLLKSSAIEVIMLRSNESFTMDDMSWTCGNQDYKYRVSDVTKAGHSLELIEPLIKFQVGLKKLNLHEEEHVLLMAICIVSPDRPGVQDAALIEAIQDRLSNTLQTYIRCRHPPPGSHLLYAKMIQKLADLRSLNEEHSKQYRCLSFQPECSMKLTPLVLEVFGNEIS

“And” between values parts separate entries of the source, which are not always exact repeats. Equal entries are not always repeated. The source made the active and inactive calls. Unless noted, calls come from the whole dose curve; as a rule, active = well fitted curve in the direction sought with a large enough effect in the repeat runs; inconclusive = weak or mixed curves; inactive = no such curve, though single readings can be large; an effect the other way counts as inactive or inconclusive.

Sequence of Estrogen receptor (Homo sapiens) (P03372 whole entry, looked up): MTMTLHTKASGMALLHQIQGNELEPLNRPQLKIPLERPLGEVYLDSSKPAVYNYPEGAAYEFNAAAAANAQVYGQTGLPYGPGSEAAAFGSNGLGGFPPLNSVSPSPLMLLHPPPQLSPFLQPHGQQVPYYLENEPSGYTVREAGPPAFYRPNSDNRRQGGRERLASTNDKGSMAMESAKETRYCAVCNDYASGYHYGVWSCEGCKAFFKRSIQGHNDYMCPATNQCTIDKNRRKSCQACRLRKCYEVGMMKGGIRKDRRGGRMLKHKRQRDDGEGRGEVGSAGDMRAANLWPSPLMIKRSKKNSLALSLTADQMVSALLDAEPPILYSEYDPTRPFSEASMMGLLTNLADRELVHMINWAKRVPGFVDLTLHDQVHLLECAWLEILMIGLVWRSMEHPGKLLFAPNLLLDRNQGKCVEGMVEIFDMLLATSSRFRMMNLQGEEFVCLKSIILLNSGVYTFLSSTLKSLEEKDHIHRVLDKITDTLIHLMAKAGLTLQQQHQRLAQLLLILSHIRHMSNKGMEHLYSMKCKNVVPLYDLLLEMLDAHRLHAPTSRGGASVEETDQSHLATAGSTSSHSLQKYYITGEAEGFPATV
Sequence of Bile acid receptor (Homo sapiens) (Q96RI1 whole entry, looked up): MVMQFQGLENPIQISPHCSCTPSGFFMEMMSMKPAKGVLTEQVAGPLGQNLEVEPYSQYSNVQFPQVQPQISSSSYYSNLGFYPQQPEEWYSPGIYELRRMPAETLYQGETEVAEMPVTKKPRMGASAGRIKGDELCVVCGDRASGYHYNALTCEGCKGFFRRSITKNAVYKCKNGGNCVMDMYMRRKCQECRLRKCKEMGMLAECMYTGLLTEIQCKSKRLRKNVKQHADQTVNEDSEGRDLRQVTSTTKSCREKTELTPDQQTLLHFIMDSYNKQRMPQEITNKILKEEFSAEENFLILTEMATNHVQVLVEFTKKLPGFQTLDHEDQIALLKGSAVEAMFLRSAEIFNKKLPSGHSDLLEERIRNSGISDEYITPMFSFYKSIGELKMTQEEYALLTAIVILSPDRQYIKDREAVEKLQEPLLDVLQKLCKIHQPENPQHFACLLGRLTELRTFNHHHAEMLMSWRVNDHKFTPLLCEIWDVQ
Sequence of Peroxisome proliferator-activated receptor gamma (Homo sapiens) (P37231 whole entry, looked up): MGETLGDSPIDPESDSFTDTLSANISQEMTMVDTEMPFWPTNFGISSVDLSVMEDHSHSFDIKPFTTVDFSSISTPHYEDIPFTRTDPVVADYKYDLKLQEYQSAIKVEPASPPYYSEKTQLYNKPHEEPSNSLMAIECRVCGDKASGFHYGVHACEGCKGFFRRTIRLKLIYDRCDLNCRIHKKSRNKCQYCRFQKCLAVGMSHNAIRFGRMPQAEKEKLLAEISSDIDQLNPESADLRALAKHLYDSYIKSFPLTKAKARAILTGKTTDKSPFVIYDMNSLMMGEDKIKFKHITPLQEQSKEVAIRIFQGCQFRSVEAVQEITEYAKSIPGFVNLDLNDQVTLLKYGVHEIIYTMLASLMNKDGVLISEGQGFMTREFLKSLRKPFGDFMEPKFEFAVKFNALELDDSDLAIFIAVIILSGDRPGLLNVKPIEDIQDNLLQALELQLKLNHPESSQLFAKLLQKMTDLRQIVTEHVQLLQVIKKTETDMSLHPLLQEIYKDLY
Sequence of Nuclear receptor subfamily 1 group I member 2 (Rattus norvegicus) (Q9R1A7 whole entry, looked up): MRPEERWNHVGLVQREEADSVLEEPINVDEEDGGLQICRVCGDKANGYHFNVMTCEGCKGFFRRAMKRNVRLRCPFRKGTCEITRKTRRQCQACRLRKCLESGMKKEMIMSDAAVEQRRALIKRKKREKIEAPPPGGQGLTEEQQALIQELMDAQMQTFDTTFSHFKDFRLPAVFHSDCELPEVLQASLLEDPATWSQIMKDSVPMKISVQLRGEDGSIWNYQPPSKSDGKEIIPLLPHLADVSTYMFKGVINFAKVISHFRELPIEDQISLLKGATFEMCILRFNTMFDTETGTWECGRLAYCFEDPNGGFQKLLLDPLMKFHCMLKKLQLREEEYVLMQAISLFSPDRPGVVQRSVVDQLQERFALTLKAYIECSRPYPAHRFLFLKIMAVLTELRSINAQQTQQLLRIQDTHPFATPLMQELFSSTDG

As to `C[C@]12CC[C@@H](O)C[C@@H]1CC[C@@H]1[C@@H]2CC[C@]2(C)C(=O)CC[C@@H]12`, in assay [1], the result was inactive.
As to `COc1ccc(C(c2ccc(OC)cc2)C(Cl)(Cl)Cl)cc1`, the Potency in assay [2] is 43.4 µM [inconclusive] (active); in assay [3], 4.97 µM (active). Further, in assay [4], the Potency entry is “inactive”.
Turning to `O=C(Nc1ccccc1-c1ccc(Cl)cc1)c1cccnc1Cl`, the Potency entry in assay [2], in assay [3] and in [4] was “inactive” in each case. Further, the Potency in assay [5] was 51.9 µM (active).
With `Cc1nnc2n1-c1sc(CCc3ccc(CC(C)C)cc3)cc1C(c1ccccc1Cl)=NC2C` (centres undefined), in [6], the Potency is 23.9 µM (active).
As for `COc1cc(OC)c(OC)cc1C=O`, the Potency entry in assay [7], in assay [3] and in assay [4] was “inactive” in each case.
`CNC(=O)Oc1cc(C)c(SC)c(C)c1`: the outcome in [1] was inactive.
As for `CCC(C)=O`, the result in [8] was inactive.
On the same count and under the same terms, then `CCCCC(CC)COC(=O)c1ccc(C(=O)OCC(CC)CCCC)cc1` (centres undefined), with “inactive”.
In the case of `CO/C=C(/C(=O)OC)c1ccccc1Oc1cc(Oc2ccccc2C#N)ncn1`, the Potency in assay [9] is 6.83 µM (active).
In the case of `O=C1C(I)=CC(=C(c2cc(I)c(O)c(I)c2)c2ccccc2C(=O)O)C=C1I`, in assay [2], the Potency was 7.56 µM [inconclusive] (active). Moreover, the Potency result in assay [3], in [4] and in assay [11] was “inactive” each time. Besides, the result in assay [1] was inactive. The max activation in assay [10] was -1.41% (inactive).
In the case of `O=[N+]([O-])c1c(Cl)c(Cl)cc(Cl)c1Cl`, the Potency result in [2] and in assay [4] was “inactive” in each case.
Take `OCC(c1ccc(Cl)cc1)c1ccc(Cl)cc1`: in assay [8], the outcome was inactive.
Regarding `Nc1ccc([N+](=O)[O-])cc1`, in assay [12], the Potency is 43.6 µM (active). For the same compound, the Potency entry in [7] was “inactive”.
Take `CC1COC(Cn2cncn2)(c2ccc(Oc3ccc(Cl)cc3)cc2Cl)O1` (centres undefined): the figures for the Potency in assay [4] and in assay [13] were 13.7 µM (active) and 1.93 µM (active), respectively. The outcome in [8] and in assay [1] was inactive.
For `CN1CSC(=S)N(C)C1`, the Potency entry in assay [6], in [3] and in [5] was “inactive” throughout. Further, the outcome in assay [8] and in assay [14] was inactive.
Regarding `Cc1ccc(N(SC(F)(Cl)Cl)S(=O)(=O)N(C)C)cc1`, in assay [6], the Potency result is “inactive”. Further, the Potency in [9] is 8.63 µM (active).
As for `O=C(O)C(c1ccc(Cl)cc1)c1ccc(Cl)cc1`, the result in assay [14] was inactive.
Consider `CCN(CC)C(=O)Cl`, for which the outcome in assay [1] was inactive.
On to `Cc1cc(C(C)(C)c2ccc(O)c(C)c2)ccc1O`, for which the Potency entry in assay [6] was “inactive”. Moreover, the Potency in [13] is 9.23 µM (active). The outcome in assay [8] and in [14] was inactive.
Regarding `CCc1cccc(C)c1N`, the result in assay [14] was inactive.
On to `ClC1=C(Cl)[C@]2(Cl)[C@@H]3[C@@H](Cl)[C@H]4O[C@H]4[C@@H]3C1(Cl)C2(Cl)Cl`, for which the Potency result in assay [2] was “inactive”. In addition, the outcome in assay [14] was inactive.
`Clc1ccccc1-c1ccccc1Cl`: the Potency result in [6] and in assay [13] was “inactive” each time.
Consider `CCOC(=O)C(O)(c1ccc(Cl)cc1)c1ccc(Cl)cc1`, for which the Potency in assay [6] was 17.6 µM (active); in assay [12] it was 19.5 µM (active); in assay [9] it was 19.5 µM (active) and 68.6 µM (active); in [2], 55.5 µM [cytotoxic] (active) and 54.9 µM [inhibitor] (active). The Potency entry in assay [7] was “inactive”.
